High-throughput results from PubChem.
KB-V1 cytotox: KB-V1 MDR subline cytotoxicity | 400,000 tested, 3.4% active | AID 1347076 | Potency, µM (highest dose often 46.1 µM), hits mostly cytotoxic | KB-V1 MDR cells viability, CellTiter-Glo, 72 h; also: potency is read from the fitted curve at half-maximal effect; % is scaled to controls: 0 for no effect and ±100 for the full control effect; nearly all actives have a fitted effect of over 60% in size
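In this primary screen, KB-V1 cells overexpressing P-gp are incubated with library compounds (lowest to highest concentration) for 72 h at 37 degrees C before a luminescent ATP viability read.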
SW480 rereplic: induces DNA re-replication in SW480 colon adenocarcinoma cells. SW480 DNA re-replication, Hoechst DNA content imaging, 48 h. Potency, µM (top dose mostly 46.1 µM), for the others: top-dose re-replication activation, most hits filed as activators. 340,000 tested, 1.8% active; also: potency is read from the fitted curve at half-maximal effect; % of control where 0% means no effect; nearly all actives have a fitted effect of over 55% in size
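Per well, 250 cells were exposed to pinned compound for 48 hr. Nuclear DNA was visualised with Hoechst (40 min, 37 C) and total object intensity recorded by fluorescence scanning.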
MCF10A rerep: inducers of DNA re-replication in MCF 10A breast cells; MCF 10A DNA re-replication, Hoechst nuclear intensity, 48 h; Potency, µM (highest dose often 46.1 µM), without a hit: top-dose activity, positive = re-replication, hits mostly activators; 350,000 tested, 2.9% active; AID 624296; also: potency is read from the fitted curve at half-maximal effect; % of control where 0% means no effect; nearly all actives have a fitted effect of over 50% in size
KB-3-1 cytotox: kills parental KB-3-1 adenocarcinoma cells; AID 1347075; Potency, µM (series often up to 46.1 µM), most hits filed as cytotoxic; 400,000 tested, 1.4% active; KB-3-1 viability, CellTiter-Glo ATP luminescence, 72 h; also: potency is read from the fitted curve at half-maximal effect; % is scaled to controls: 0 for no effect and ±100 for the full control effect; nearly all actives have a fitted effect of over 60% in size
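Parental KB-3-1 adenocarcinoma cells in phenol-red-free DMEM with 10% FBS were pin-treated with compounds at several concentrations, incubated 72 h at 37 °C, and viability read by CellTiter-Glo luminescence; concentration-effect curves were fitted after normalization.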
hERG WT inh: blocks the wildtype human KCNH2 potassium channel | U2OS, BacMam KCNH2, thallium flux FluxOr; active compounds read low | activity change, % at 1.84 µM | 340,000 tested, 0.37% active | Q12809 | AID 720551;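 active = maximum activity change below -70%; inconclusive = maximum activity change between -70% and -50%; inactive = maximum activity change above -50%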; also: % is scaled to controls: 0 for no effect and ±100 for the full control effect
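U2OS cells transduced with wild-type KCNH2 virus are loaded with FluxOr dye for 45 min, and thallium flux is measured in kinetic reads before and after stimulation buffer. Rate constants are normalized to DMSO controls.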
KCNH2 3.1 inh: KCNH2 3.1 (human) potassium channel inhibition. U2OS KCNH2 3.1, thallium flux FluxOr; active compounds read low. activity change, % (tested at about 1.8 µM). 340,000 tested, 0.95% active. AID 720553;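 active = maximum activity change below -70%; inconclusive = maximum activity change from -70% to -50%; inactive = maximum activity change above -50%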;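 also: thallium influx rate constant from kinetic fluorescence after stimulation buffer; % is scaled to controls: 0 for no effect and ±100 for the full control effect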
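Thallium flux read-out: FluxOr dye with Red40 quencher in HBSS/HEPES, 45 min at RT. Rate constants from kinetic reads were normalized to positive and negative DMSO controls. Cells: U2OS virally expressing the 3.1 isoform.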
Starred values were filed as active, the others as inactive; i = inactive; ? = inconclusive; . = no result shown. Shown are actives, neighbours in structure and some others; about 7.6% of the full set was active somewhere. Unless noted, calls follow the shape of the dose curve; as a rule, active = well fitted curve in the direction sought with a large enough effect; inconclusive = small, poorly fitted or top-dose-only effect, or another doubt; inactive = no such curve, though single readings can be large; an effect the other way counts as inactive or inconclusive.

SMILES | KB-V1 cytotox | SW480 rereplic | MCF10A rerep | KB-3-1 cytotox | hERG WT inh | KCNH2 3.1 inh
O=C(Nc1ccccc1O)c1cc(S(=O)(=O)N2CCOCC2)ccc1Cl | ? | -4.7% | -0.7% | ? | 1.9 | 5.0
N=c1oc2cc(O)ccc2cc1C(=O)Nc1ccc(Cl)cc1 | i | 2.59µM* | 1.64µM* | ? | -10.8 | -15.3
Cc1cc(-c2cn3ccccc3n2)c(C)n1-c1ccccc1 | i | ? | 20.6µM* | ? | 8.2 | 10.1
COc1cccc(N2C(=O)CSC23C(=O)N(CC(=O)NCc2ccc(C)cc2)c2ccccc23)c1 (stereo unspecified) | i | . | . | i | . | .
O=C(Nc1cccc(S(=O)(=O)NC2=NCCC2)c1)C1CC(=O)N(c2ccc3c(c2)OCCO3)C1 (stereo unspecified) | i | -7.6% | -3.0% | i | -16.3 | 7.0
O=C(NC1CCCCCC1)c1cc(S(=O)(=O)N2CCOCC2)ccc1N1CCCCC1 | 8.2µM* | 1.0% | 20.7% | ? | 112.1 | -18.2
O=S(Cc1ccc(Br)cc1)Cc1nnc(SCc2ccc(Cl)cc2)n1-c1ccccc1 (stereo unspecified) | 2.31µM* | -4.3% | ? | ? | -4.6 | -12.3
O=C(Nc1nccs1)C1CCN(S(=O)(=O)c2cccs2)CC1 | i | -1.3% | 0.9% | i | 2.2 | -2.2
CSc1ccc(/C=N/NC(=O)CN2CCN(Cc3ccccc3Cl)CC2)cc1 | ? | -7.4% | 4.1% | i | 28.5 | -82.2*
O=C(NCc1ccccc1)c1c2c(nc3ccccc13)C(=O)N(C1CCCCC1)C2 | i | . | . | i | . | .
FC(F)(F)c1cccc(Cn2nnnc2-c2cccc(C(F)(F)F)c2)c1 | 14.6µM* | 0.3% | ? | i | 4.6 | -25.7
CCN(CC)S(=O)(=O)c1cc(NC(=O)Cn2cnc3ccccc3c2=O)ccc1C | i | 14.7% | 8.6% | i | 8.4 | 12.5
COCCOC(=O)C1=C(C)OC(N)=C(C#N)C1c1cc2cccc(C)c2nc1Cl (stereo unspecified) | i | 4.3% | 23.1µM* | i | -4.3 | -7.7
O=C(C1Cc2ccccc2CN1S(=O)(=O)c1ccc(F)cc1)N1CCOCC1 (stereo unspecified) | i | -7.3% | 0.0% | i | -1.6 | 8.2
O=C(Cc1ccc(Cl)cc1Cl)Nc1cccc(S(=O)(=O)Nc2ccccc2F)c1 | 20.6µM* | -2.5% | ? | ? | 1.3 | 4.8
Clc1cc(Br)ccc1OCCn1ccnc1 | ? | -8.2% | -2.0% | i | 8.3 | 7.9
Nc1nc(-c2ccc(Br)s2)c(Br)s1 | i | 15.2% | 20.6µM* | i | -7.5 | -0.1
C/C(=N\OCC(=O)N/N=C/c1ccc(C)cc1O)c1cccs1 | ? | 6.51µM* | 4.11µM* | i | -5.6 | 3.9
O=C(Nc1ccccc1)c1ccc(S(=O)(=O)NCc2cccnc2)cc1 | 20.6µM* | -13.3% | 3.4% | ? | -2.2 | 9.8
CCOC(=O)C1(CCc2ccccc2)CCN(Cc2ccccn2)CC1 | ? | 5.8% | 14.5% | ? | -26.2 | -74.0*
Fc1ccc(-c2nc3ccc(Br)cn3c2Cc2ccccc2)cc1 | i | . | . | 20.6µM* | -3.5 | -13.2
CC(=O)Nc1ccc(NC(=O)COC(=O)CCNS(=O)(=O)c2c(Cl)cccc2Cl)cc1 | i | 1.0% | -1.6% | i | -3.2 | 0.0
O=C(NCc1cccc(Cl)c1)c1cccn1-c1nnc(N2CCCC2)s1 | i | . | . | i | . | .
O=[N+]([O-])c1ccc(N2CCOCC2)cc1O | i | 0.8% | -1.9% | i | -5.6 | -19.6
CCSC1=N/C(=C\c2ccccc2)C(=O)N1 | i | 1.2% | 7.4% | i | -11.7 | 7.6
Cc1cccc(C(=O)Nc2c3c(nn2-c2ccc(Cl)cc2)CS(=O)(=O)C3)c1 | i | . | . | i | . | .
NC(=O)C1CCN(C(=O)CCSCc2ccccc2)CC1 | i | -13.4% | -12.7% | i | 3.8 | -30.4
CN(/N=C/c1ccc([N+](=O)[O-])o1)c1ccccc1 | i | -5.5% | -0.5% | i | 0.0 | -12.2
